Data as given in PubChem BioAssay.
Where “and” joins values, the source holds several entries; their conditions need not be identical. Identical values can stand only once. A number with no mark means an inactive call. Rule as the data show it, unless noted: active = inhibition above about 28%; inactive = the rest.

System: Hepatitis C virus NS3 helicase
Experiment: blockers of NS3h binding to DNA – biochemical, fluorescence polarization, NIH Clinical Collection, primary screen (AID 743270; call rule not given here)
Details: NS3 helicase binding to Cy5-dT15 DNA, stronger effect = higher value, concentration not given here

Row | SMILES | inhibition
1 | COC(=O)[C@H](c1ccccc1Cl)N1CCc2sccc2C1 | -9.55%
2 | COc1ccc(/C=C/C(=O)Nc2ccccc2C(=O)O)cc1OC | 0.4%
3 | CC1=C(/C=C/C(C)=C/C=C/C(C)=C\C(=O)O)C(C)(C)CCC1 | 0.45%
4 | Cc1cccc(C)c1NC(=O)C1CCCCN1C (stereo not drawn) | -2.84%
5 | CN(C)c1nc(N(C)C)nc(N(C)C)n1 | -2.27%
6 | CC[C@H]1OC(=O)[C@H](C)[C@@H](O[C@H]2C[C@@](C)(OC)[C@@H](O)[C@H](C)O2)[C@H](C)[C@@H](O[C@@H]2O[C@H](C)C[C@H](N(C)C)[C@H]2O)[C@](C)(OC)C[C@@H](C)C(=O)[C@H](C)[C@@H](O)[C@]1(C)O | -0.4%
7 | CNCCC(Oc1ccc(C(F)(F)F)cc1)c1ccccc1 (stereo not drawn) | -2.27%
8 | CS(=O)(=O)c1ccc(C2=C(c3ccccc3)C(=O)OC2)cc1 | 3.56%
9 | Cc1occc(=O)c1O | -7.21%
10 | Nc1ncnc2c1ncn2[C@@H]1O[C@H](CO)[C@@H](O)[C@@H]1O | -4.09%
11 | CC(C)NCC(O)COc1ccc(CC(N)=O)cc1 (stereo not drawn) | -0.45%
12 | C[N+]1(C)CCCC(OC(=O)C(O)(c2ccccc2)c2ccccc2)C1 (stereo not drawn) | -3.18%
13 | CC(C)NCC(O)COc1cccc2ccccc12 (stereo not drawn) | -8.64%
14 | CCc1ccc(CCOc2ccc(CC3SC(=O)NC3=O)cc2)nc1 (stereo not drawn) | 0.4%
15 | CCCCC(=O)N(Cc1ccc(-c2ccccc2-c2nn[nH]n2)cc1)[C@H](C(=O)O)C(C)C | 4.36%
16 | C[C@H]1COc2c(N3CCN(C)CC3)c(F)cc3c(=O)c(C(=O)O)cn1c23 | -3.56%
17 | O=[N+]([O-])c1cccc2cn[nH]c12 | 1.53%
18 | COc1ccc(-c2cc(=O)c3c(OC)c(OC)c(OC)c(OC)c3o2)cc1OC | -1.19%
19 | CC(C(=O)O)c1ccc(-c2ccccc2)c(F)c1 (stereo not drawn) | -2.77% and -3.18%

Molecular target: Single-stranded DNA-binding protein (Escherichia coli (strain K12)) (UniProt P0AGE0)
Experiment: SSB-ssDNA binding inhibitors – biochemical, fluorescence polarization, NIH Clinical Collection, counter-screen for HCV NS3 helicase inhibitor project (AID 743271)
Details: E. coli SSB-DNA binding, stronger effect = higher value, concentration not given here

Row | SMILES | inhibition
20 | COC(=O)[C@H](c1ccccc1Cl)N1CCc2sccc2C1 | 3.34%
21 | COc1ccc(/C=C/C(=O)Nc2ccccc2C(=O)O)cc1OC | -1.64%
22 | CC1=C(/C=C/C(C)=C/C=C/C(C)=C\C(=O)O)C(C)(C)CCC1 | -1.24%
23 | Cc1cccc(C)c1NC(=O)C1CCCCN1C (stereo not drawn) | 1.97%
24 | CN(C)c1nc(N(C)C)nc(N(C)C)n1 | 1.81%
25 | CC[C@H]1OC(=O)[C@H](C)[C@@H](O[C@H]2C[C@@](C)(OC)[C@@H](O)[C@H](C)O2)[C@H](C)[C@@H](O[C@@H]2O[C@H](C)C[C@H](N(C)C)[C@H]2O)[C@](C)(OC)C[C@@H](C)C(=O)[C@H](C)[C@@H](O)[C@]1(C)O | -3.18%
26 | CNCCC(Oc1ccc(C(F)(F)F)cc1)c1ccccc1 (stereo not drawn) | -2.76%
27 | CS(=O)(=O)c1ccc(C2=C(c3ccccc3)C(=O)OC2)cc1 | 1.44%
28 | Cc1occc(=O)c1O | -2.76%
29 | Nc1ncnc2c1ncn2[C@@H]1O[C@H](CO)[C@@H](O)[C@@H]1O | -1.24%
30 | CC(C)NCC(O)COc1ccc(CC(N)=O)cc1 (stereo not drawn) | 0.29%
31 | C[N+]1(C)CCCC(OC(=O)C(O)(c2ccccc2)c2ccccc2)C1 (stereo not drawn) | -3.53%
32 | CC(C)NCC(O)COc1cccc2ccccc12 (stereo not drawn) | 2.57%
33 | CCc1ccc(CCOc2ccc(CC3SC(=O)NC3=O)cc2)nc1 (stereo not drawn) | 3.75%
34 | CCCCC(=O)N(Cc1ccc(-c2ccccc2-c2nn[nH]n2)cc1)[C@H](C(=O)O)C(C)C | 4.52%
35 | C[C@H]1COc2c(N3CCN(C)CC3)c(F)cc3c(=O)c(C(=O)O)cn1c23 | -3.95%
36 | O=[N+]([O-])c1cccc2cn[nH]c12 | -2.76%
37 | COc1ccc(-c2cc(=O)c3c(OC)c(OC)c(OC)c(OC)c3o2)cc1OC | -2.41%
38 | CC(C(=O)O)c1ccc(-c2ccccc2)c(F)c1 (stereo not drawn) | 6.83% and 0.29%
